High-throughput results from PubChem.
ATXN2 expr inh: reduces ATXN2 reporter expression in HEK-293 cells; Potency, µM (top dose mostly 57 µM), actives largely listed as inhibitors; 360,000 compounds, 0.72% hits; HEK-293 ATXN2-luciferase reporter, luminescence, 24 h; also: nearly all actives have a fitted effect of over 55% in size
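ATXN2-luciferase reporter cells (luciferase flanked by upstream and downstream ATXN2 gene portions) were treated 24 h at 37 °C with compounds at up to 57 uM. SteadyGlo luminescence gave expression; GF-AFC fluorescence gave viability.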
ATXN viability: cell viability loss in ATXN counter-screen. Potency, µM (series often up to 56.7 µM), most hits filed as cytotoxic. AID 651635. S2 cells (HEK-293 line with an ATXN2-luciferase reporter) viability, CellTiter-Fluor protease fluorescence, 24 h. 400,000 compounds, 0.49% hits; also: nearly all actives have a fitted effect of over 40% in size
KB-V1 MDR tox: KB-V1 MDR subline cytotoxicity; 400,000 compounds, 3.4% hits; AID 1347076; KB-V1 MDR cells viability, CellTiter-Glo, 72 h; Potency, µM (doses to about 46.1 µM), most hits filed as cytotoxic; also: nearly all actives have a fitted effect of over 60% in size
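Cytotoxicity toward P-gp-expressing KB-V1 cells was determined as loss of CellTiter-Glo luminescence after 72 h at 37 degrees C. Compounds were tested in quantitative HTS format across a concentration range, with curves fitted to normalized data.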
HT1080 IDH1KD tx: HT-1080 IDH1 knockdown cell toxicity (counter line). HT-1080 IDH1 knockdown viability, ATP luminescence, 48 h. Potency, µM (series often up to 46.1 µM), hits mostly cytotoxic. 360,000 compounds, 2% hits. AID 686971
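Viability of IDH1-knockdown HT-1080 fibrosarcoma cells was assessed by CellTiter-Glo after 48 h at 37 °C with titrated compound; concentration-effect curves were classified by fit quality and response size.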
KB-3-1 cytotox: KB-3-1 parental cell cytotoxicity. KB-3-1 viability, CellTiter-Glo ATP luminescence, 72 h. AID 1347075. Potency, µM (doses to about 46.1 µM), hits mostly cytotoxic. 400,000 compounds, 1.4% hits; also: nearly all actives have a fitted effect of over 60% in size
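Screening of KB-3-1 cells (DMEM, 10% FBS, phenol-red free) ran from lowest to highest compound concentration; after 72 h at 37 °C viability was read luminescently and curves fitted.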
HT1080-NT tox: kills 2HG-producing HT-1080-NT fibrosarcoma cells. HT-1080-NT fibrosarcoma viability, CellTiter-Glo ATP luminescence, 48 h. Potency, µM (top dose mostly 46.1 µM), hits mostly cytotoxic. 360,000 compounds, 1.6% hits. AID 686970;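 also: NT is the 2HG producing partner of a matched IDH1 knockdown line; nearly all actives have a fitted effect of over 55% in size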
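Read-out is CellTiter-Glo luminescence after 10 minutes at room temperature, following 48 hours' compound treatment of HT-1080-NT cells (750 cells/well, RPMI, 5% FBS, 37 degrees C).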
Of the large screens only hits and unclear results are named; the others gave an inactive call. The list is not random: actives were taken first. Their share in the collection is about 6.2%. Calls follow the shape of the dose curve; as a rule, active = well fitted curve in the direction sought with a large enough effect; inconclusive = small, poorly fitted or top-dose-only effect, or another doubt; inactive = no such curve, though single readings can be large; an effect the other way counts as inactive or inconclusive.

CCN1CCN(C(=O)c2cnn(-c3ccc(F)cc3)c2-n2cccc2)CC1	none (no result: HT1080 IDH1KD tx, HT1080-NT tox)
CCN1C(=O)C(C)C=C(C)C=C1C (configuration not stated)	none (no result: ATXN2 expr inh)
CN(C)CCCNC(=O)C[C@H]1C[C@H](C(=O)N2CCOCC2)[C@@]2(CCC3CCCC3)c3[nH]c4cc(-c5ccco5)ccc4c3CCN2C1=O	ATXN2 expr inh 25µM, HT1080 IDH1KD tx inconclusive, KB-3-1 cytotox inconclusive, HT1080-NT tox inconclusive (no result: ATXN viability)
COc1ccc(CCNC(=O)c2cc(-c3ccncc3)nc3c(Cl)cccc23)cc1OC	KB-V1 MDR tox 23µM
Cc1ccc(CNC(=O)c2nc(SCc3cccc(C)c3)ncc2Cl)cc1	KB-3-1 cytotox inconclusive (no result: HT1080 IDH1KD tx, HT1080-NT tox)
Nc1nc(=O)n([C@@H]2O[C@H](CO)[C@@H](O)[C@@H]2F)cc1I	none (no result: KB-V1 MDR tox, HT1080 IDH1KD tx, KB-3-1 cytotox, HT1080-NT tox)
CC1(c2ccc([N+](=O)[O-])cc2)Nc2ccccc2S1 (configuration not stated)	HT1080 IDH1KD tx 21µM, HT1080-NT tox inconclusive
CN(C)c1ccc(CNC(=O)C2Cc3c(-c4cccc(C(N)=O)c4)ccnc3O2)cc1 (configuration not stated)	HT1080 IDH1KD tx inconclusive, HT1080-NT tox inconclusive
